Out of some 290,000 compounds screened, about 3,000 (1%) were called active. Cut-off read from the data, not from the text of the source: active = inhibition mostly above about 36% (no sharp cut-off); inactive = mostly below about 34%. Many of the other results were omitted from the sample, so actives are more common in it than they were.
Assay: NOD1 signaling inhibitors, primary screen, cell-based, luminescence, uHTS (AID 1578);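 note: HEK-293T reporter cells stimulated with the NOD1 agonist gamma-tri-DAP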
Details: NOD1-driven NF-kB luciferase reporter cells, at 4 µM, active compounds read high

Row | Structure (SMILES) | inhibition
1 | Nc1nc(=S)[nH]c2c1C1(CCCC1)Cc1ccccc1-2 | 14.3% (inactive)
2 | O=C(COc1ccccc1Cl)NCCCNC(=O)c1cnccn1 | 27.3% (inactive)
3 | CC(C)c1cccc(C(C)C)c1NC(=O)CCl | 68.4% (active)
4 | COc1ccc(C(=O)Nc2ccc(CN3CCCCC3)cc2)cc1 | -37.1% (inactive)
5 | COC(=O)c1ccc(CNC(=O)N2CCN(S(=O)(=O)c3ccc(C)cc3)CC2)cc1 | -19.3% (inactive)
6 | COc1ccc(Oc2nccc(OC)c2C#N)cc1 | -18.4% (inactive)
7 | COc1ccc(NC(=O)CS(=O)(=O)c2ccc(F)cc2)cc1 | -5.8% (inactive)
8 | Cc1ccc(-n2[nH]c(C)c(/C=N/NC(=O)c3ccc([N+](=O)[O-])cc3)c2=O)c(C)c1 | -20.9% (inactive)
9 | N#CC(C#N)=C(Nc1ccccc1)c1ccccc1 | 32.8% (active)
10 | COc1ccc(C(=O)OC(COc2ccccc2)Cn2ccnc2)cc1 (stereo not given) | 2.7% (inactive)
11 | C=CCSc1nc(C)c(CC(=C)C)c(=O)[nH]1 | -23.6% (inactive)
12 | CN1C(=O)C(C)(C)c2cc(S(=O)(=O)N(C)Cc3ccccc3)ccc21 | -4.1% (inactive)
13 | CN(Cc1ccccc1)c1ncnc(N)c1[N+](=O)[O-] | 46% (inactive)
14 | COc1ccc2cc(CCNC(=O)c3cccc([N+](=O)[O-])c3)c(=O)[nH]c2c1 | 45.6% (active)
15 | COC(=O)/C(=C\c1ccc(O)cc1)c1nc2ccccc2[nH]1 | -44.4% (inactive)
16 | Cc1cc(NC(=O)OC2CCCCC2)ccc1[N+](=O)[O-] | -54.1% (inactive)
17 | CCCS(=O)(=O)Nc1cc(C(F)(F)F)ccc1OCCOC | -0.9% (inactive)
18 | O=C(N/N=C/C(Cl)=C/c1ccc([N+](=O)[O-])cc1)C(=O)Nc1cccc(C(=O)O)c1 | -14.1% (inactive)
19 | COc1ccc2c(CSc3nnc(-c4cccnc4)n3-c3ccccc3F)cc(=O)oc2c1 | -12.1% (inactive)
20 | O=C(Nc1cccc([N+](=O)[O-])c1)Nc1cccc([N+](=O)[O-])c1 | -8.2% (inactive)
21 | O=C(COc1ccc2c3c(c(=O)oc2c1)CCC3)Nc1ccc(CN2CCOCC2)cc1 | -11.6% (inactive)
22 | CCC1=C/C(=C/c2sc3ccccc3[n+]2CC)CC(C)(C)C1 | -7.6% (inactive)
23 | C=CCn1c(SCCOc2ccc(OC)cc2)nnc1C(C)NC(=O)Cc1ccc(OC)cc1 (stereo not given) | 74.9% (active)
24 | O=C(NNC(=O)C12CC3CC(CC(C3)C1)C2)c1cnccn1 | -14.6% (inactive)
25 | CC(C)CC(C(=O)NC(C)(C)C)N(Cc1cccs1)C(=O)c1snc(C(N)=O)c1N (stereo not given) | -13.4% (inactive)
26 | COc1ccc(CCNC(=O)c2ccc(-c3ccc([N+](=O)[O-])cc3Cl)o2)cc1 | 4.2% (inactive)
27 | CNc1ccccc1C(C)(C)c1cc(-c2cccc(OC)c2)no1 | 53.1% (active)
28 | COc1cc(-c2c(-c3cc(OC)c(OC)c(OC)c3)noc2C)ccc1F | -21.2% (inactive)
29 | Nc1c(Cl)ncnc1N/N=C/c1ccc2ccccc2n1 | 109% (active)
30 | Cc1cccc(NC(=S)NCCC(c2ccccc2)c2ccccc2)c1 | 7.2% (inactive)

Reference: PubChem BioAssay AID1578 (Sanford-Burnham Center for Chemical Genomics, 2009)
